High-throughput results deposited in PubChem BioAssay by National Center for Advancing Translational Sciences (NCATS).
Only some compounds are listed: those with a hit (about 2.4% of all), similar ones and a draw of the others.
Cruzain noTriton: qHTS Assay for Promiscuous and Specific Inhibitors of Cruzain (without detergent) | purified cruzain, Z-FR-AMC fluorescence, no detergent | Potency, µM, without a hit: max response, negative = inhibition, most hits filed as inhibitors | Cruzipain (Trypanosoma cruzi), P25779 | 200,000 tested, 2.3% active;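 further: plate controls were enzyme without inhibitor for no effect and buffer without enzyme for full effect; nearly all actives have a fitted effect of over 40% in size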
Target sequence (P25779 123-467 limits assumed): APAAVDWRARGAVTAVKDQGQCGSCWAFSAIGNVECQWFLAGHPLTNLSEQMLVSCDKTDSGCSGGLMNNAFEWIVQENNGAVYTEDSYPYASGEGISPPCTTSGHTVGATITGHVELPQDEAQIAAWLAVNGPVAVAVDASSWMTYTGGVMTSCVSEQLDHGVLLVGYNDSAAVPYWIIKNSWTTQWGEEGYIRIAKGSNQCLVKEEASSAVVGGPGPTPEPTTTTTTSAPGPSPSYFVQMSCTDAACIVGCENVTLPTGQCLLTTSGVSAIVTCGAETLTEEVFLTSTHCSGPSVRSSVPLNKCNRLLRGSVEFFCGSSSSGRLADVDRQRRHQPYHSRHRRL
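Detergent-free condition (0.00005% Triton X-100) in acetate buffer pH 5.5 with DTT. 1.5 nM enzyme and compound were pre-mixed 15 min, then 2 uM Z-FR-AMC substrate added; reaction progress from fluorescence change between first and third reads (60 s).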
Cruzain inh Det: qHTS Assay for Promiscuous and Specific Inhibitors of Cruzain (with detergent) | AID 1478, 2009 | 200,000 tested, 0.43% active | purified cruzain, Z-FR-AMC fluorescence, 0.01% Triton | Potency, µM, for the others: max response, negative = inhibition, usual class: inhibitors | Cruzipain (Trypanosoma cruzi), P25779;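 further: plate controls were neutral wells for no effect and buffer without enzyme for full effect; nearly all actives have a fitted effect of over 40% in size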
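Cysteine protease activity tested under reducing, mildly acidic conditions (100 mM sodium acetate pH 5.5, 5 mM DTT) plus 0.01% Triton X-100. Cruzain 1.5 nM; substrate Z-FR-AMC 2 uM; 15 min compound preincubation at room temperature.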
Starred values were filed as active, the others as inactive; ? = inconclusive; ! = not active in a repeat. The call rests on the fitted dose curve; in most records, active means well fitted curve in the direction sought with a large enough effect; inconclusive means small, poorly fitted or top-dose-only effect, or another doubt; inactive means no such curve, though single readings can be large; an effect the other way counts as inactive or inconclusive. Potency means the concentration at half of the fitted maximal effect.

SMILES | Cruzain noTriton | Cruzain inh Det
O=C(CCC1CCCC1)Nc1nnc(-c2ccc3c(c2)OCO3)s1 | 10µM* | 0%
Cc1ccc(-n2ncc3c(N(C)Cc4ccccc4)ncnc32)cc1 | -4% | 1%
COc1ccc(-c2cc(-c3ccccc3)nc(SCC(=O)Nc3nccs3)c2C#N)cc1 | 7.9µM* | -8%
CN(C)S(=O)(=O)c1ccc(C(=O)Nc2ccc(-n3nncc3-c3ccccc3)cc2)cc1 | -16% | 0%
CN(C)c1nc2c(Br)c(Br)c(Br)c(Br)c2[nH]1 | -5% | -16%
O=S(=O)(c1ccccc1)N1CCC2(CCCN(c3cccc(-c4ccccc4)c3)C2)CC1 | ? | 0%
CCC1CN(C(=O)N2CCC(C(=O)NCc3cccc(C)c3)CC2)c2ccccc2O1 (stereo unspecified) | -8% | -4%
O=[N+]([O-])c1ccccc1S(=O)(=O)NCCC1=CCCCC1 | -2% | 0%
CCOc1nc(NC2CCCCC2)nc(NC(C)(C)C)n1 | -9% | -10%
Cc1cccc(C2=NN(c3ccc(Br)cc3)[C@@H](C(=O)N3CCOC3=O)[C@@H]2c2ccc([N+](=O)[O-])cc2)c1 | 6.3µM* | 1%
CCOC(=O)c1ccc(NC(=O)Cc2ccc(-n3c(CC)nc4cccnc43)cc2)cc1 | ? | -8%
CCOc1ccccc1CNC(=O)CCn1cccn1 | -3% | 1%
CCC(C)NC(=O)Cn1c(=O)n(-c2cc(OC)cc(OC)c2)c(=O)c2ccccc21 (stereo unspecified) | -3% | 1%
CC(C)(C)CC(C)(C)c1cc(O)c(O)c(CN2CCCCC2)c1 | 0% | -3%
Cn1c(=NC(=O)c2ccc(S(=O)(=O)N3CCCc4ccccc43)cc2)sc2cc(S(C)(=O)=O)ccc21 | -11% | -6%
CCCc1ccc(-c2cc(C(=O)Nc3ccc([N+](=O)[O-])cn3)c3ccccc3n2)cc1 | 25µM* | -4%
CCOC(=O)c1c(C)n(Cc2ccco2)c2c1cc(O)c1ccccc12 | 25µM* | -2%
COC(=O)c1sc2cccc(F)c2c1S(=O)(=O)N1CCN(c2ccc(C)cc2C)CC1 | ? | -6%
C#CCn1c(=NC(=O)c2ccc(Br)s2)sc2cc(NC(C)=O)ccc21 | -18% | -12%
COc1ccccc1CNS(=O)(=O)c1ccc2c(c1)NC(=O)C(C)C(=O)N2 (stereo unspecified) | -8% | -7%
COc1cc2c(cc1NC(=O)COc1ccc(Br)cc1)oc1ccccc12 | 8% | -2%
O=C1C(=O)c2ccccc2C(O)=C1Cc1ccccc1 | -3% | 5%
CCOC(=O)c1sc(NC(=O)c2cc(-c3ccccc3C)nc3ccccc23)c(C#N)c1C | 10µM* | -1%
O=C(NCc1ccc2[nH]c3c(c2c1)CCCC3)c1ccc(S(=O)(=O)N2CCCCC2)cc1 | ? | -3%
Cc1ccc2nc(N3CCN(c4cccc(C)c4C)CC3)c3nnnn3c2c1 | 4µM*! | -1%
SMILES | Cruzain noTriton | Cruzain inh Det
CCC(Oc1ccccc1)C(=O)Nc1ccc(S(=O)(=O)Nc2cnc3ccccc3n2)cc1 (stereo unspecified) | ? | -26%
CC(=O)c1nnn(-c2nc(N)nc(N(c3ccccc3)c3ccccc3)n2)c1C | ? | -5%
CC1(C)CC(=O)c2cc(-c3nc(-c4ccc(Cl)cc4)cs3)c(=O)n(-c3cccc(F)c3)c2C1 | -5% | -2%
O=S(=O)(c1ccc(F)cc1)n1ccc(-c2cccc(OCc3c(F)cccc3Cl)c2)n1 | -12% | 10%
CN1C[C@@H](CO)C=C2c3cccc4[nH]cc(c34)CC21 (stereo partly specified) | 40µM* | 8%
CCOc1ccc(CNC(=O)c2ccc3c(c2)c(C)c(C)n3Cc2ccc(Cl)cc2)cc1 | 10µM* | 2%
c1ccc(-c2ccc(-c3csnn3)cc2)cc1 | 20µM* | 4%
COc1cc2c(cc1NC(=O)COC(=O)[C@@H](NC(=O)c1ccccc1F)C(C)C)oc1ccccc12 | ? | -10%
COc1cccc(-c2cc(C(=O)Nc3ccc(F)cc3)[nH]n2)c1 | ? | -1%
Cc1ccc(NC(=O)CN2C(=O)CCc3ccccc32)cc1C | -22% | -11%
Cc1ccc(C2c3cccn3CCN2S(=O)(=O)c2ccc([N+](=O)[O-])cc2)cc1 (stereo unspecified) | 32µM* | -6%
O=c1[nH]c2cc3c(cc2cc1CN(Cc1ccccc1)Cc1nnnn1Cc1ccco1)OCCO3 | 8% | -14%
Cc1cccc(/C=C2\CS/C(=C\c3cccc(C)c3)C2=O)c1 | 25µM* | -2%
CCCNC(=O)c1cnc2sc(N3CCCCCC3)nn2c1=O | -4% | -8%
Cn1nc(-c2ccccc2)c(CSc2ccccc2Cl)c1Cl | 0% | 3%
CCc1ccc(-c2c(C)sc(NC(=O)C3CCC3)c2C#N)cc1 | 16µM* | 0%
COc1ccc(-c2nn3c(-c4ccccc4C)nnc3c3ccccc23)cc1 | 16% | -10%
O=C(Nc1ccc2nc(SCC(=O)N3CCCC3)sc2c1)c1cccc(F)c1 | ? | -10%
Cc1nc(SCc2cc(=O)c3cccc(F)c3[nH]2)n[nH]1 | 5% | 1%
CCOc1ccc(CCNC(=O)CCSCc2ccc(Cl)cc2)cc1OCC | -6% | 1%
COc1ccccc1-c1cn(S(=O)(=O)c2ccc(C)cc2)nc1N | 10µM* | -3%
CCCn1c(SCC(=O)N2N=C3/C(=C/c4ccc(OC)cc4)CCCC3C2c2ccc(OC)cc2)n[nH]c1=O (stereo unspecified) | 15% | -11%
O=C(Nc1nc(-c2ccc(S(=O)(=O)N3CCCC3)cc2)cs1)C1COc2ccccc2O1 (stereo unspecified) | 10µM* | 2%
COc1cccc(N(CC(=O)N2CCC(C)CC2)S(=O)(=O)c2ccc(C)cc2)c1 | 6% | -3%
c1cc2cn[nH]c2cc1NC1CCCCCC1 | -8% | -4%
SMILES | Cruzain noTriton | Cruzain inh Det
O=C(Cn1cnc2sc(-c3ccccc3)cc2c1=O)NCCc1ccccc1 | -23% | -1%
COc1cccc(-c2cc(C(=O)Nc3ccc(Br)c(C)c3)[nH]n2)c1 | 13µM* | -1%
CCOc1ccc(S(=O)(=O)N(C)c2ccc(OCC(=O)Nc3nc(-c4cc(OC)ccc4OC)cs3)cc2)cc1 | 7.9µM* | -2%
COc1ccccc1NC(=O)c1ccccc1NC(=O)c1cc(Cl)ccc1NC(=O)c1ccco1 | 16µM* | -5%
Cc1ccc(N2C(=O)N(CC(=O)C(C)(C)C)c3ccccc3S2(=O)=O)cc1C | 13% | -4%
Cc1cccc(NS(=O)(=O)c2ccc3[nH]c4c(c3c2)CCCCCC4)c1 | -4% | -5%
COc1cc2c(cc1NC(=O)C(C)Sc1cccc[n+]1[O-])oc1ccccc12 (stereo unspecified) | ? | -24%
Cn1c(=O)n(CCc2ccccc2)c(=O)c2c1nc1n2CCN1c1ccc(Cl)cc1 | -2% | -3%
CCCOc1ccc(C2C(=O)N(C3CCC(C)CC3)CC(=O)N2Cc2cccc(OC)c2)cc1OC (stereo unspecified) | 11% | 0%
O=C(COC(=O)CNC(=O)c1ccccc1)Nc1ccc(Cl)cc1C(F)(F)F | 13µM* | 16µM*
CCCc1ccc(-c2cc(C(=O)NCCc3ccc(S(N)(=O)=O)cc3)c3ccccc3n2)cc1 | 3% | -16%
Cc1ccc(NC(=O)c2ccc(OC(=O)COc3ccc(Cl)cc3C)cc2)cc1 | 13µM* | 7%
CN(C)c1ccc(/C=N\NC(=S)SCN2C(=O)C3CCC(C)(C2=O)C3(C)C)cc1 (stereo unspecified) | 32µM* | 2%
